# Screening data as filed in PubChem BioAssay.
# Casp6 inh = human caspase-6 inhibitors, primary screen, biochemical, VEID-R110 fluorescence, single point, set 2; P55212; purified caspase-6, Z-VEID-R110 cleavage fluorescence; inhibition, % at 12.5 µM; hit rate 0.53% among 350,000;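 active = mean inhibition across replicates at least about 35%, with every replicate also reaching that limit, limit read from the data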;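 also: 0% = median of neutral control wells and 100% = no fluorescence left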
# Target sequence (P55212 24-179 limits assumed): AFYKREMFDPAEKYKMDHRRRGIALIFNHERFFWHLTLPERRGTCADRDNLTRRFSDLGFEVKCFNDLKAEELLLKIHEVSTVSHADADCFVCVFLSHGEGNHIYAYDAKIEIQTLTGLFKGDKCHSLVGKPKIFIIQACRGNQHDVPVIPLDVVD
# Target sequence (P55212 194-293 limits assumed): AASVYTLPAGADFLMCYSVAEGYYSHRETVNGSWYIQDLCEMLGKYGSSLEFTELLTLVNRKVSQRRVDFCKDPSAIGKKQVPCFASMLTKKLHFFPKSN
# FGF22 binding = binders of human FGF22 protein, primary screen, FGF22 synaptogenesis inhibitor project, biophysical, thermal shift, single point | Fibroblast growth factor 22 (Homo sapiens), Q9HCT0 | recombinant FGF22 thermal shift, SYPRO orange fluorescence; percent of sucrose octasulfate shift, DMSO zero | activity (Tm shift, normalised), % at 9.99 µM | hit rate 1.5% among 340,000;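 active = mean Tm shift, scaled 0 neutral to 100 positive control, at about 1.3% or above, every replicate too, limit read from the data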
# SIRT5 block = SIRT5 desuccinylase inhibitors, primary screen, biochemical, fluorescence imaging, single point, set 5. NAD-dependent protein deacylase sirtuin-5, mitochondrial (Homo sapiens), Q9NXA8. Purified SirT5, succinyl-peptide AMC, trypsin-coupled fluorescence. inhibition, % at 15 µM. hit rate 1.1% among 330,000. AID 652115, 2013; in the data active = inhibition above about 15%
# Target sequence (Q9NXA8 whole entry, looked up): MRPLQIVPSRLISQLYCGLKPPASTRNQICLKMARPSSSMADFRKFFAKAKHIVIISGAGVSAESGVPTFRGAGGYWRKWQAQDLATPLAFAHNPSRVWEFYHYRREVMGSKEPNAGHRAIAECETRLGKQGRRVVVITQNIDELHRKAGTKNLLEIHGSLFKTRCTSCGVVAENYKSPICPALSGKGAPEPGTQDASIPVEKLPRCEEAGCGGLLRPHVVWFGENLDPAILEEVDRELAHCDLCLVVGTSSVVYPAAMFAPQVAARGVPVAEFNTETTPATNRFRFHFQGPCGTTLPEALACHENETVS
# ERAP1 inh = human ERAP1 aminopeptidase inhibitors, primary screen, biochemical, single point, plate reader; AID 652197, 2013; Endoplasmic reticulum aminopeptidase 1 (Homo sapiens), Q9NZ08; inhibition, % at 10.7 µM; hit rate 0.15% among 340,000; recombinant ERAP1, Leu-AMC fluorescence, 60 min;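 active = mean replicate inhibition of at least 30%, or all replicates individually reaching that 30% level; inactive = mean below 30% and not every replicate reaching it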;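 also: 0% = neutral control wells and 100% = L-leucinethiol positive control wells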
# * hit, by the source's call; · = no result shown. This is a sample that favours compounds with a hit; in the whole collection about 3.1% have one here.
SMILES,Casp6 inh,FGF22 binding,SIRT5 block,ERAP1 inh
O=C(O)c1ccc(S(=O)(=O)N(Cc2ccccc2)C2CCCCC2)cc1,3,0,22*,-2
CC1C(=O)N(Cc2cn(CCC3OCCCO3)nn2)CCS(=O)(=O)N1Cc1ccc(-c2ccc(Cl)cc2)cc1 (stereo not given),2,44*,1,4
COCc1cn(CC[C@H]2CC[C@H](NC(=O)c3ccccc3)[C@H](CO)O2)nn1,-2,0,4,-1
COc1ccccc1C(=O)N/C(=C\c1ccccc1)C(=O)NC(Cc1ccccc1)C(=O)O (stereo not given),6,0,70*,0
Cc1ccc(S(=O)(=O)Nc2ccc3c(c2)C(=O)N([C@@H](C)CO)C[C@H](C)[C@@H](CN(C)C(=O)Nc2ccc(C(F)(F)F)cc2)OCCCC[C@@H](C)O3)cc1,1,0,18*,6
CCOc1ccc2c(c1)[N+](C)(C)C(C)(C)C=C2C,0,·,-1,41*
CC(C)c1ccccc1OCC(=O)Nc1ccc2[nH]ncc2c1,2,0,18*,-4
C[C@@H]1CN([C@@H](C)CO)C(=O)c2cccc(NC(=O)C3CC3)c2O[C@@H]1CN(C)C(=O)Nc1cccc2ccccc12,-2,1,1,-4
CN(C)C(=O)C[C@H]1CC[C@@H]2[C@H](COC[C@@H](O)CN2CC2CCCCC2)O1,0,0,-1,1
C[C@@H]1CN([C@@H](C)CO)C(=O)c2cccc(NC(=O)c3ccc(-c4nccs4)cc3)c2O[C@@H]1CN(C)S(=O)(=O)c1cn(C)cn1,2,0,3,1
CSc1ccccc1OCc1cc(C(=O)N2CCc3c(Cl)cccc3C2)no1,64*,0,0,-4
O=C1CN(Cc2ccccc2)C[C@H]2[C@@H](c3ccc(-c4ccccc4)cc3)[C@H](CO)N12,·,·,-5,·
CN1C(=O)c2cc(NC(=O)Cc3ccccc3)ccc2OC[C@H]2O[C@@H](CC(=O)O)CC[C@H]21,-2,0,-2,-1
Cc1ccc(S(=O)(=O)N[C@H]2C=C[C@@H](CC(=O)N3CCC(Cc4ccccc4)CC3)O[C@H]2CO)cc1,-10,0,8,-4
Cc1cccc(NC(=O)c2csnn2)n1,0,0,-5,-2
CC1CN(C)C(C)C/C1=N/Oc1ccccc1[N+](=O)[O-] (stereo not given),17,44*,-2,1
C[C@H]1CN([C@@H](C)CO)C(=O)c2cccc(NS(C)(=O)=O)c2O[C@H]1CN(C)C(=O)Nc1ccccc1,0,0,-6,-1
Cc1ccccc1S(=O)(=O)N1CC(=O)N2[C@H](C1)[C@H](c1ccc(C#CC3CC3)cc1)[C@@H]2CO,2,·,1,0
COCCN(C(=O)COC(=O)/C=C/c1ccco1)c1c(N)n(Cc2ccccc2)c(=O)[nH]c1=O,43*,0,-3,1
COc1ccc(OC)c2[nH]c(=O)c(CCNC(=O)c3cccs3)cc12,5,44*,1,-1
COCCOC(=O)N1C(=O)[C@@]2(c3ccccc31)[C@H](c1ccccc1OCCO)N1[C@H](c3ccccc3)[C@H](c3ccccc3)OC(=O)[C@H]1[C@@H]2C(N)=O,2,24*,13,-1
Cc1noc(C)c1S(=O)(=O)Nc1ccc2c(c1)C(=O)N([C@H](C)CO)C[C@@H](C)[C@@H](CN(C)Cc1ccncc1)O2,-2,0,-1,-2
CCCN1CNC(=S)N(c2ccccc2C)C1,56*,43*,-2,-2
Cc1c(NS(=O)(=O)c2ccc(Cl)c(C(=O)OCC(=O)NCc3ccco3)c2)c(=O)n(-c2ccccc2)n1C,-3,44*,2,16
C[n+]1cccc2cccc([O-])c21,52*,0,-4,-1
SMILES,Casp6 inh,FGF22 binding,SIRT5 block,ERAP1 inh
C[C@H](CO)N1C[C@H](C)[C@@H](CN(C)Cc2ccc(Oc3ccccc3)cc2)Oc2ccc(NS(=O)(=O)c3ccc(Cl)cc3)cc2CC1=O,1,0,19*,-5
CCCNC(=O)[C@@H]1[C@@H](CO)[C@@H]2Cn3c(ccc(-c4cccc(F)c4)c3=O)[C@H]1N2Cc1ccccc1F,-1,0,-8,0
C[C@H](CO)N1C[C@H](C)[C@H](CN(C)S(=O)(=O)c2cn(C)cn2)Oc2c(NC(=O)Nc3ccc(F)cc3)cccc2C1=O,1,0,13,1
O=C(N/N=C/c1cn(Cc2cccc(F)c2)c2ccccc12)c1cc(O)cc(O)c1,57*,1,11,0
COCCN(C(=O)COC(=O)CNC(=O)c1cccs1)c1c(N)n(Cc2ccccc2)c(=O)[nH]c1=O,4,0,0,35*
O=S(=O)(Nc1cc(Sc2cccc3cccnc23)c(O)c2ccccc12)c1ccc(F)cc1,0,0,0,-2
C[C@H](NC(=O)C[C@H]1C=C[C@@H](NC(=O)C2CC2)[C@@H](CO)O1)c1ccccc1,0,0,5,-1
CO[C@H]1CC[C@H]2CCN(C)C(=O)C[C@H](c3ccccc3)CN(C)C(=O)c3cc(C#N)ccc3OC[C@H]1O2,3,0,4,0
O=C(Cn1cc(C(F)(F)F)ccc1=O)N1CCCc2ccccc21,-1,0,-5,1
Cc1c(C)c2ccc(O)c(CN3CCN(C)CC3)c2oc1=O,-2,0,-130,31*
O=C(C[C@H]1CC[C@H]2[C@@H](COC[C@@H](O)CN2Cc2cccc(Cl)c2)O1)N1CCCCC1,3,0,19*,-3
Cc1nn(CCCC(=O)NCCc2ccccc2)c(=O)c2nn(-c3ccccc3)c(C)c12,50*,0,1,0
C[C@@H]1CN([C@H](C)CO)C(=O)c2cccc(N(C)C)c2O[C@@H]1CN(C)Cc1ccc2c(c1)OCO2,-1,0,4,4
Nc1ncc(-c2ccccc2)c(-c2ccc(O)cc2O)n1,3,-1,1,-2
Cc1cc(C)n2nc(SCC(=O)N(Cc3ccccc3)C3CCS(=O)(=O)C3)nc2n1 (stereo not given),0,43*,-5,3
COc1ccc(CN(C)C[C@@H]2Oc3c(NS(C)(=O)=O)cccc3C(=O)N([C@H](C)CO)C[C@@H]2C)cc1,-4,0,3,-2
O=C1C(=NO)CCc2ccccc21,68*,0,-4,3
Cn1c(N)c(N=Cc2ccccc2)c(=O)n(C)c1=O,-2,0,-1,2
C[C@@H]1CN([C@H](C)CO)C(=O)c2cc(NC(=O)Cc3cn(C)c4ccccc34)ccc2O[C@H]1CN(C)C(=O)Nc1ccc(C(F)(F)F)cc1,-2,0,2,0
CCOc1ccccc1N1C(=O)CC(Sc2n[nH]c(-c3ccccc3)n2)C1=O (stereo not given),2,44*,1,-1
CC[C@@H](C)C(NC(=O)OC(C)(C)C)c1cn([C@@H](CCCCNC(=O)OC(C)(C)C)C(=O)N2CCN(C(=O)OC(C)(C)C)CC2)nn1 (stereo not given in full),-4,1,16*,0
